Experimental data as given in publication PMC4336329 (PLoS ONE, 2015).
Screen size: about 310,000 compounds; about 14,000 (4.5%) showed an effect of 50% or more. The effect is printed as a negative number. What follows is part of a selection rich in strong results, with near analogues and random picks from the rest.

biological target: human ether-à-go-go-related gene (hERG) potassium channel (human, UniProt Q12809); assay: primary screen, population patch clamp on CHO cells stably expressing hERG; higher = less effect of the substance
Sequence (Q12809 whole entry, looked up): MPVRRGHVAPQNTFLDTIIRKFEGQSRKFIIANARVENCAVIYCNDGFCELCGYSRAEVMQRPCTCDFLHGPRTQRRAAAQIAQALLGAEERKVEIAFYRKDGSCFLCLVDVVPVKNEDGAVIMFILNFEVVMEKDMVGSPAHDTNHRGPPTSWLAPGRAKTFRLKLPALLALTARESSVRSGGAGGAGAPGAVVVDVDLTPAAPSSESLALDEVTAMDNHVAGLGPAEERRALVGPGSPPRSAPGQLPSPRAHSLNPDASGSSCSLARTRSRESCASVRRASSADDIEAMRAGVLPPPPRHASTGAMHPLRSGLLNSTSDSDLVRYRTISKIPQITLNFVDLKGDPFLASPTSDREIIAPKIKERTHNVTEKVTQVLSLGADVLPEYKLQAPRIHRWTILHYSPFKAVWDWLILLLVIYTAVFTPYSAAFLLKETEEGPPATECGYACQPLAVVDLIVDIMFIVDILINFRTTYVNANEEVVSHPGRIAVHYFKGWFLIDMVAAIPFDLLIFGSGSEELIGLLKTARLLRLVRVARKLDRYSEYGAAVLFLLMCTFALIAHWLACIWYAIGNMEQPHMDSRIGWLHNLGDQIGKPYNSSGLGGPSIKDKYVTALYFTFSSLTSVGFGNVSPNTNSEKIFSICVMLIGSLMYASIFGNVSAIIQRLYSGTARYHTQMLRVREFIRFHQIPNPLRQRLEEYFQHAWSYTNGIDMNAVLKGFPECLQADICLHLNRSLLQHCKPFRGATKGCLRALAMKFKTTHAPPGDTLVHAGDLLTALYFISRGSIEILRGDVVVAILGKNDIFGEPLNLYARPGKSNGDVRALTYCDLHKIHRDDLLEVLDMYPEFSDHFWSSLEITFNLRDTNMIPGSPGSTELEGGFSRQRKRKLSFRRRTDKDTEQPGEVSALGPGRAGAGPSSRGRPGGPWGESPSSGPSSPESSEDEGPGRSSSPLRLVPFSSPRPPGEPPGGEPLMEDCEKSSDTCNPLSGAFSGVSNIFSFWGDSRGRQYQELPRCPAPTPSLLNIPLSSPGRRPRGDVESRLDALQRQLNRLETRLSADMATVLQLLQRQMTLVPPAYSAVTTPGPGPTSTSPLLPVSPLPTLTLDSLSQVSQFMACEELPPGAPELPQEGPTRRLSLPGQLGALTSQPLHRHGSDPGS
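Also: peak tail current of the secondary pulse compared with the same well before compound.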

| SMILES | hERG current change (%, negative = inhibition) at 10uM |
| --- | --- |
| Cc1ccccc1NC(=O)NCCCN1CCN(C)CC1 | 28.1% |
| COc1ccc2c(C)c(CC(=O)N3C[C@H]4C[C@@H](C3)c3cccc(=O)n3C4)c(=O)oc2c1OC | -1.03% |
| COC(=O)C1C(=O)NC(SC)=C(C#N)C1c1ccccc1 (stereo not drawn) | 8.09% |
| COc1cccc(S(=O)(=O)Nc2ccc(C(=O)NCc3ccco3)cc2)c1 | 3.01% |
| COc1cccc(OCc2cc(C(=O)N(C)Cc3nc4ccccc4[nH]3)no2)c1 | -37.1% |
| CCOc1ccc2c(c1)C(N(CCN1CCOCC1)C(=O)Nc1ccc(OC)cc1OC)CC(C)(C)O2 (stereo not drawn) | -51.9% |
| COc1cccc(OC)c1OCCCN1CCOCC1 | 4.22% |
| CCN1C(=O)c2cccc3c(NS(=O)(=O)c4ccc(NC(C)=O)cc4)ccc1c23 | -8.89% |
| Cc1ccc(NC(=O)COC(=O)CNC(=O)c2cccc([N+](=O)[O-])c2)cc1S(=O)(=O)N1CCCCCC1 | -49.1% |
| CCN1CCN(C(C)CCc2ccccc2)CC1 (stereo not drawn) | -17.7% |
| O=C1CCc2cc(S(=O)(=O)NC3CCCCC3)ccc2N1 | -19.3% |
| Cc1ccc(S(=O)(=O)N(C)C)cc1NC(=O)C(C)OC(=O)c1ccc2ccccc2n1 (stereo not drawn) | -26.8% |
| O=C(CCc1nnc(C2CCCCC2)o1)N1CCN(C2CCCCC2)CC1 | 10.4% |
| Cc1cc(NCCCN2CCOCC2)n2nc(C)c(-c3ccc(F)cc3)c2n1 | -31.1% |
| CCOc1ccc(S(=O)(=O)NCCC(=O)NC2CCN(Cc3ccccc3)CC2)cc1 | -21.8% |
| COc1cc2c(cc1OC)CN(CC(=O)Nc1ccccc1C(=O)NC1CC1)CC2 | -24.5% |
| Cc1ccc(C)n1-c1ccc(-c2nnco2)cc1 | 8.42% |
| O=C(COC(=O)CCC(=O)c1cccs1)NC1CCCCC1 | 1.55% |
| CC(C)C[C@@H](COc1ccccc1)N1CCN(CCc2ccccc2)CCC1=O | -77.5% |
| Cc1ccc(S(=O)(=O)[N-]c2nc3ccccc3nc2-n2cc[n+](Cc3ccccc3)c2)cc1 | 11% |

| SMILES | hERG current change (%, negative = inhibition) at 10uM |
| --- | --- |
| COc1ccc(CNC(=O)N2CCN(c3ccc(F)cc3)CC2)cc1 | -6.24% |
| Cc1cccc(N2CCN(C(=O)c3cc(S(=O)(=O)N(C)C)ccc3N3CCCC3)CC2)c1C | -12.3% |
| Cc1nc2ccccn2c1C(=O)N/N=C/c1ccc([N+](=O)[O-])o1 | -64.1% |
| O=c1c2ccccc2[nH]c(=S)n1CCCN1CCN(c2ccccc2)CC1 | -19.7% |
| O=C(NCCN1CCOCC1)/C(=C/c1ccc(Cl)cc1)NC(=O)c1ccccc1 | -76.5% |
| COc1ccc(CN2CCOCCOCCN(Cc3ccc(OC)cc3)CCOCCOCC2)cc1 | -77.3% |
| O=C(Nc1ccccc1N1CCN(C(=O)c2ccccc2)CC1)c1ccco1 | -74.2% |
| O=C(NCCN1CCOCC1)C1CCN(Cc2ccccc2O)CC1 | 19.2% |
| CC1=C(C(=O)OC2CCC(C)CC2)C(c2ccc(O)c([N+](=O)[O-])c2)NC(=O)N1 (stereo not drawn) | -0.635% |
| COc1cc(/C(C)=N/N2CCN(Cc3ccc(C)cc3)CC2)ccc1O | -44.3% |
| COc1cccc(NC(=O)CN(C)C(=O)c2ccc(N3CCCCC3)c([N+](=O)[O-])c2)c1 | -12.9% |
| Cc1c(C(=O)N2CCCCCC2)c(S(=O)(=O)Nc2cccc(F)c2)c(C)n1C | 9.56% |
| O=C1CCC(=O)N1OCCCOc1ccc2c(c1)CCC2 | 1.61% |
| Cc1c(N=C/C=C2\N(C)c3ccccc3C2(C)C)c(=O)n(-c2ccccc2)n1C | -53.7% |
| CN(CCO)c1cc(NCCCN2CCC(Cc3ccccc3)CC2)c2nonc2c1[N+](=O)[O-] | -38% |
| Cc1cc(N2CCN(S(=O)(=O)c3ccccc3)CC2)c2ccccc2n1 | -73.3% |
| Cc1cccc(Nc2nc(NCc3ccco3)nc(N)c2[N+](=O)[O-])c1 | 10.6% |
| COc1ccc(CNc2ncc(-c3ccccc3)n2C)cc1 | -32.6% |
| O=C(c1ccco1)N1CCN(Cc2nc3ccc([N+](=O)[O-])cc3c(=O)n2-c2ccccc2F)CC1 | -68.3% |
| CC(=O)c1ccc(S(=O)(=O)N2CCC3(CC2)CC(=O)c2ccccc2O3)cc1 | -42.6% |

| SMILES | hERG current change (%, negative = inhibition) at 10uM |
| --- | --- |
| CCn1c(SCC(=O)Nc2ccccc2Cl)nnc1C1CC1 | 6.78% |
| Cc1ccc(C)c(NC(=O)COC(=O)Cn2c(C)csc2=O)c1 | 6.84% |
| Cc1nnc(SCC(=O)NCc2ccccc2)[nH]c1=O | -7.09% |
| COc1ccccc1C(=O)N(Cc1ccccc1)c1ccc(C)cc1 | -2.96% |
| Cc1cccc(N2CCN(S(=O)(=O)c3c(C(=O)N4CCCCC4)c(C)n(C)c3C)CC2)c1C | -9.26% |
| COc1ccc(CNC(=O)CCSCc2cccc(Cl)c2)cc1 | -17% |
| C/C(=N\OCC(=O)O)c1ccc(Cl)cc1 | 13.5% |
| COc1ccc(-n2nnnc2SCC(=O)Nc2cc(OC)c([N+](=O)[O-])cc2C)cc1 | 42.4% |
| Cc1ccsc1-c1nc(CN2C[C@@H](C)O[C@@H](C)C2)c(C)o1 | 17.5% |
| COc1ccc(-c2cc3nc(C)c(CCC(=O)NC(C)CCc4ccco4)c(C)n3n2)c(OC)c1 (stereo not drawn) | -62% |
| O=C(/C=C/c1ccc2ccccc2n1)N1CCN(S(=O)(=O)c2ccccc2F)CC1 | -15.9% |
| CCc1nnc(NC(=O)CCC(=O)NC2CC2)s1 | -50.5% |
| CCOC(=O)C1(CCc2ccccc2)CCN(C(=O)CN2C(=O)CSC2=O)CC1 | -23.3% |
| Cc1ccccc1OCCC(=O)OCC(=O)N1CCN(S(=O)(=O)c2ccc(Cl)cc2)CC1 | -13.1% |
| CC(=O)N1CCN(c2ccc([N+](=O)[O-])c(NCC3CCCO3)c2)CC1 (stereo not drawn) | -18.3% |
| O=C(Nc1ccccn1)C1(c2ccccc2)CCCC1 | -3.92% |
| Cc1ccccc1OCC(=O)NC(=S)Nc1ccc(N2CCOCC2)c(Cl)c1 | 15.3% |
| CC(C)N1CCc2c(sc(NC(=O)CCS(=O)(=O)c3ccccc3)c2C#N)C1.Cl | -9.63% |
| C=CCn1c(CCNC(=O)c2cccs2)nnc1SCC(=O)c1ccc(Cl)cc1 | -38.5% |
| Cc1onc(-c2c(F)cccc2Cl)c1C(=O)ONC(=O)c1ccccc1 | 8.85% |
